Bioassay records: PubChem, National Center for Advancing Translational Sciences (NCATS)
ELG1 genotoxic = genotoxicity induction in ELG1-luciferase HEK293T cells; Potency, µM (doses to about 46 µM), for the others: top-dose activity change, positive = activation, usual class: activators; HEK293T ELG1-luciferase reporter, luminescence, 16 h; 330,000 compounds, 1.3% hits; also: % of control where 0% means no effect; nearly all actives have a fitted effect of over 60% in size
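ELG1-luciferase HEK293T cells, 2,000/well; compound pinned in; 16 hr, 37 °C, 5% CO2; ONE-Glo, 30 min RT; luminescence on CCD imager.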
KinaseGlo FLuc = Kinase-Glo luciferase inhibition (counter-screen); Kinase-Glo luciferase, ATP luminescence, 8 min; Q27757; 200,000 compounds, 0.28% hits; Potency, µM (doses to about 38.3 µM), for inactives: at the top dose activity change, negative = inhibition, actives largely listed as inhibitors; also: % is scaled to controls: 0 for no effect and ±100 for the full control effect; nearly all actives have a fitted effect of over 60% in size
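Inhibition of Kinase-Glo luciferase light generation was assessed at 10 uM ATP in pH 7.2 imidazole buffer, with luminescence measured after eight minutes at ambient temperature.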
SMN2 splice enh = SMN2 splice variant enhancement; Potency, µM (doses to about 46.1 µM), for the others: at the highest dose activity change, positive = activation, usual class: activators; HEK293 SMN2-luciferase splicing reporter, luminescence, 30-36 h; 210,000 compounds, 2.8% hits; also: % of control where 0% means no effect; nearly all actives have a fitted effect of over 55% in size
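HEK293 cells carry an SMN2 minigene-luciferase reporter in which exon 7 inclusion puts luciferase in frame. Cells were seeded at 2000 cells/well, attached for 10-12 hours, then exposed to compounds for 30-36 hours at 37C before ONE-Glo luminescence.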
FLuc modulator = firefly luciferase modulation, counter-screen for miR-21 project; P08659; Potency, µM (highest dose often 57.5 µM), for the others: at the highest dose activity change, negative = inhibition, usual class: inhibitors; 360,000 compounds, 6.9% hits; purified FLuc, Km substrates, luminescence inhibition;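 also: plate controls were vehicle for no effect and reference inhibitor for full effect; nearly all actives have a fitted effect of over 55% in size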
Target sequence (P08659 whole entry, looked up): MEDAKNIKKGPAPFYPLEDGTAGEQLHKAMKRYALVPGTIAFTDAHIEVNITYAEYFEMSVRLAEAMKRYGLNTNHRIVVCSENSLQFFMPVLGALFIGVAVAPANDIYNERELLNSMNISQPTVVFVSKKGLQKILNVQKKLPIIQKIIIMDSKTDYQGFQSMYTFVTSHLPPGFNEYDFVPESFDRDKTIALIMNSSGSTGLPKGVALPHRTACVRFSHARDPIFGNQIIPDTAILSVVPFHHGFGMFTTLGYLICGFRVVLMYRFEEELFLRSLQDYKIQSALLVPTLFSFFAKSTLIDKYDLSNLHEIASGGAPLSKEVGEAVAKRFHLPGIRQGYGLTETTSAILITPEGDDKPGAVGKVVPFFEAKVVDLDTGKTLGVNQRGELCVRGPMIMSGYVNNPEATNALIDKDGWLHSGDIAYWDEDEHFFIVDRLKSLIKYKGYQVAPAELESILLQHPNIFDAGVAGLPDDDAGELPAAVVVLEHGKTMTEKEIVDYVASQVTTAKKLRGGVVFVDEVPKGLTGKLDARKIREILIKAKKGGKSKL
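Purified P. pyralis luciferase (10nM final) with 10uM D-luciferin and 10uM ATP (Km levels) in 50mM Tris acetate pH 7.5, 10mM Mg acetate, 0.01% Tween-20, 0.05% BSA; qHTS 6-point titration, ~60 µM downward; luminescence read.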
NPC1 prom act = activators of NPC1 promoter. Potency, µM (doses to about 9.22 µM), for inactives: at the top dose activation, usual class: activators. 320,000 compounds, 2.4% hits. Huh7 NPC1 promoter luciferase reporter, 24 h; also: % of control where 0% means no effect; nearly all actives have a fitted effect of over 60% in size
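Huh7 reporter cells (NPC1 promoter driving luciferase) are dosed with compound for 24 h at 37 °C, 5% CO2; luciferase detection reagent is then added and luminescence measured after 10 min at ambient temperature.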
Rab9 prom act = activates the Rab9 promoter. Huh7 Rab9 promoter-luciferase reporter, luminescence, 24 h. Potency, µM (series often up to 9.22 µM), for inactives: at the highest dose activation, negative = inhibition, most hits filed as activators. 320,000 compounds, 2.8% hits; also: % of control where 0% means no effect; nearly all actives have a fitted effect of over 60% in size
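Luciferase signal after 10 min detection reagent at ambient indicates Rab9 promoter upregulation; stably transfected Huh7 cells were treated 24 h with compound in DMSO at 37 °C, 5% CO2.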
Active calls of the source: *; ? = inconclusive; nt = no result shown. Compounds with a hit are over-represented: about 7.3% of the library has one in this group of screens. Calls follow the shape of the dose curve; as a rule, active = well fitted curve in the direction sought with a large enough effect; inconclusive = small, poorly fitted or top-dose-only effect, or another doubt; inactive = no such curve, though single readings can be large; an effect the other way counts as inactive or inconclusive. Potency is read from the fitted curve at half-maximal effect.

SMILES	ELG1 genotoxic	KinaseGlo FLuc	SMN2 splice enh	FLuc modulator	NPC1 prom act	Rab9 prom act
COc1cc(/C=C2\SC(=S)N(NC(=O)c3ccc(O)cc3)C2=O)ccc1O	10.0%	nt	nt	3.01µM*	3.0%	2.9%
CC1=C(C(=O)OCc2ccc(C)cc2)C(c2ccccc2F)CC(=O)N1 (configuration not stated)	nt	nt	-2.7%	-12.9%	nt	nt
O=C(Nc1ccc2c(c1)OCCO2)c1ccc2ccccc2n1	?	-3.5%	11.2µM*	2.13µM*	0.1%	4.47µM*
COc1ccc(NC(=S)NC(=O)c2ccc(Br)o2)cc1	?	-9.3%	8.91µM*	9.53µM*	?	3.16µM*
O=C(Nc1ccccc1C(=O)N/N=C/c1ccco1)c1ccccc1	0.2%	?	-0.2%	21.3µM*	-1.2%	1.7%
CCOc1ccc(N(CC(=O)NCCSCc2ccccc2Cl)S(C)(=O)=O)cc1	-9.6%	nt	nt	3.1%	1.9%	0.7%
C/C(=N\NC(=O)COc1ccc(C(C)(C)C)cc1)c1ccccc1	2.0%	0.6%	-13.9%	10.7µM*	-3.4%	-1.1%
Clc1ccc(SCc2cn3ccsc3n2)cc1	?	-5.0%	25.4%	10.7µM*	2.82µM*	3.98µM*
Cc1cc(C)cc(NC(=O)COC(=O)CCCNC(=O)c2ccc(Cl)cc2)c1	-0.8%	-0.7%	16.4%	12µM*	-0.2%	-5.0%
O=C(Cc1csc(NC(=O)Nc2cccc(Cl)c2)n1)NCc1cccnc1	-8.3%	nt	nt	6.75µM*	11.2%	13.9%
CCSC1=C(C#N)C2(CCCCC2)C(C#N)=C(N)N1	-1.5%	-3.4%	-13.0%	6.01µM*	-4.6%	12.6%
COc1ccccc1CNC(=O)CSc1ncc2c(n1)-c1cc(Cl)ccc1N(Cc1ccccc1)S2(=O)=O	nt	nt	nt	2.2%	nt	nt
CCn1c(CCCOc2ccc(Cl)cc2Cl)nnc1SCC(=O)Nc1cccc(F)c1	-0.2%	-2.1%	8.2%	9.53µM*	1.5%	-4.6%
Cc1ccnc(NC(=O)c2ccc3c(c2)C(=O)N(CC2CCCO2)C3=O)c1 (configuration not stated)	6.5%	-13.7%	-0.8%	21.3µM*	1.5%	-3.1%
CC(C)(C)c1ccc(OCCn2cc(C(=O)c3ccco3)c3ccccc32)cc1	nt	nt	-3.5%	-3.7%	nt	nt
O=C(COC(=O)c1cccnc1Cl)NCc1ccc2c(c1)OCO2	0.0%	nt	nt	1.6%	-3.9%	0.6%
NS(=O)(=O)c1ccc(NC(=O)c2ccccc2Cl)cc1	-0.7%	1.2%	-2.5%	-0.8%	-2.4%	-1.1%
CCCN1C(=O)C(Cc2nc3ccccc3c(=O)n2-c2ccc(OC)cc2)c2cc(C)ccc21 (configuration not stated)	nt	nt	-0.1%	-11.2%	nt	nt
Cc1ccc(NC(=O)c2sc3nc(-c4cccs4)ccc3c2N)cc1F	nt	nt	22.5%	-14.9%	nt	nt
O=C(Nc1ccc(F)cc1)Nc1csc2ccccc12	-6.3%	nt	nt	23.9µM*	23.7%	20.6%
COC(=O)Cc1ccc(NC(=O)c2ccccc2Cl)cc1	15.1%	-0.1%	22.8%	15.1µM*	1.9%	-2.4%
CCOC(=O)c1nn(-c2ccc3c(c2)OCO3)cc1O	?	-11.9%	?	12µM*	3.16µM*	?
O=C(COc1ccccc1[N+](=O)[O-])N(Cc1ccco1)c1ccccn1	nt	nt	nt	-3.9%	nt	nt
CCOc1ccc(-c2cc(C(=O)OC)[nH]n2)cc1	?	-2.9%	nt	9.53µM*	3.16µM*	2.24µM*
CCOC(=O)c1c(C)n(-c2ccccc2)c2ccc(OC(=O)c3ccccc3)cc12	nt	nt	-33.4%	-8.5%	nt	nt
Cc1nc(N2CCOCC2)c2nc(-c3ccccc3)n(CC(C)(C)CN(C)C)c2n1	nt	-0.3%	-0.7%	nt	nt	nt
O=C(COC(=O)c1ccc[nH]c1=O)c1ccc(Cl)s1	-1.5%	-3.1%	8.2%	15.1µM*	-4.0%	2.8%
CCOC(=O)c1ccc(NC(=O)C(CC)Sc2nc3ccncc3[nH]2)cc1 (configuration not stated)	nt	nt	6.0%	2.6%	nt	nt
COc1cccc2cc(C(=O)NCc3ccc(Cl)cc3)c(=N)oc12	-7.5%	nt	nt	?	-7.8%	-0.5%
